TrxR1 inh-1 = blocks rat thioredoxin reductase 1; 390,000 compounds, 1% hits; O89049; recombinant rTrxR1, NADPH fluorescence consumption, selenite substrate; AID 588453; Potency, µM (doses to about 114 µM), most hits filed as inhibitors; note: nearly all actives have a fitted effect of over 65% in size
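Rat TrxR1 (90 nM in the dispensed reagent) was pre-reduced with 400 uM NADPH for 5 min at room temperature, then incubated with compound for 15 min. After 400 uM selenite was added, NADPH fluorescence (Ex 340/Em 450 nm) was followed for 8 min.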
TrxR1 substrate = substrates of rat thioredoxin reductase 1. O89049. purified TrxR1 substrate turnover, NADPH consumption readout. Potency, µM (highest dose often 114 µM). 390,000 compounds, 0.01% hits. AID 588456; note: nearly all actives have a fitted effect of over 50% in size
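Rat TrxR1, dispensed at 90 nM, was prereduced with 400 uM NADPH (final) for 5 min at ~22 deg C, then incubated with compound 15 min before 400 uM selenite. A first-read NADPH fluorescence drop versus no-compound background flagged substrates.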
GLP-1R inv ag = GLP-1 receptor (human) inverse agonism; AID 624417; HEK293 GLP-1R CRE-luciferase, luminescence, 24 h; GLP-1R form is constitutively active; P43220; Potency, µM (top dose mostly 38.3 µM), actives largely listed as inhibitors; 410,000 compounds, 1.6% hits; note: nearly all actives have a fitted effect of over 55% in size
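Stable HEK293 clone (constitutively active GLP-1R + cAMP-response luciferase); 200 cells/uL plated, 12 h pre-culture, compound 24 hr, 37 deg C/5% CO2; detection reagent 12 min RT; luminescence.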
GLP1R ag = GLP-1 receptor (human) agonism | Potency, µM (doses to about 45.6 µM), actives largely listed as activators | P43220 | AID 624172 | HEK293 GLP-1R CRE-luciferase, luminescence, 4-6 h; cells express a hypersensitive GLP-1R form | 380,000 compounds, 0.007% hits
HEK293 tox = cytotoxicity counter-screen for GLP-1 receptor inverse agonists | HEK293 cAMP-luciferase reporter cells, luminescence, 24 h | 410,000 compounds, 0.13% hits | Potency, µM (highest dose often 38.3 µM), usual class: inhibitors | AID 624418;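 note: loss of luciferase light is scored as toxicity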
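MLSMR compounds, 24 hr on cells at 37 deg C/5% CO2; luminescence after luciferase reagent (12 min RT). Inhibition counted as the undesired cytotoxic outcome.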
mIDH1 inhibitor = human IDH1 R132H inhibition; Potency, µM (doses to about 76.6 µM), usual class: inhibitors; IDH1-R132H enzyme, NADPH consumption, diaphorase/resazurin fluorescence; 390,000 compounds, 0.093% hits; note: nearly all actives have a fitted effect of over 65% in size
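IDH1-R132H (0.5 ug/mL dispensed) in pH 7.5 Tris buffer was preincubated 30 min with compound, then given a substrate mix of 0.016 mM NADPH and 2 mM alpha-KG for 80 min at room temperature; remaining NADPH was read by diaphorase/resazurin fluorescence.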
TRb-SRC2 inh = confirmation of human TRb-SRC2 interaction inhibitors | shares compounds with TrxR1 inh-1 | AlphaScreen TRb LBD-SRC2 peptide binding, luminescence | Potency, µM | 30 compounds, 50% hits; calls by dose curve
HepG2 tox = counter-screen for TRb-SRC2 inhibitors: HepG2 cytotoxicity; shares compounds with TrxR1 inh-1; Potency, µM; 40 compounds, 50% hits; HepG2 viability, ATP luminescence (CellTiter-Glo), 72 h; calls by dose curve
AR SRC2 FP = AR-SRC2 (human) interaction inhibition, selectivity | 25 tested, under 10 active | shares compounds with TrxR1 inh-1 | calls only | AR-LBD Tx-SRC2-3 fluorescence polarization, 3 h; call rule not given here
PPARg-DRIP2 inh = disrupts human PPARgamma binding to DRIP-2 peptide. shares compounds with TrxR1 inh-1. PPARg LBD / Texas Red DRIP-2 peptide, fluorescence polarization, 3 h. Potency, µM. 25 tested, under 10 active. AID 2449; calls by dose curve
VDR-SRC2 FP sel = VDR-SRC2 (human) interaction inhibition, selectivity | Potency, µM | VDR LBD/SRC2-3 peptide, fluorescence polarization, 3 h | AID 2455 | shares compounds with TrxR1 inh-1 | 25 tested, under 10 active; calls by dose curve
Target sequence (P11473 whole entry, looked up, the tested form may be a part): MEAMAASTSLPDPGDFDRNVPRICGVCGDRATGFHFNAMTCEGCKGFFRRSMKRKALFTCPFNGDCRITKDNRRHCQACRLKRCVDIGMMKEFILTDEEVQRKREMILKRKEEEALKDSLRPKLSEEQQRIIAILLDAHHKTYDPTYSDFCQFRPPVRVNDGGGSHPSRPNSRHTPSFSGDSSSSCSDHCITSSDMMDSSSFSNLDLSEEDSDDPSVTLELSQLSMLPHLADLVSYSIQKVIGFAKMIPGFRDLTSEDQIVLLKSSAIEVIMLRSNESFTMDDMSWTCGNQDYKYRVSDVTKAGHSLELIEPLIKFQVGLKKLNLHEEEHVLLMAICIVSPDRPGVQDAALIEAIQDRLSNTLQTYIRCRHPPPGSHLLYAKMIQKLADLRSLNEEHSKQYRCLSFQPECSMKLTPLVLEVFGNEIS
GR inh = counter-screen for TrxR1 inhibitors: human glutathione reductase inhibition. purified GR, DTNB reduction absorbance 405 nm kinetic. shares compounds with TrxR1 inh-1. 55 tested, under 10 active. activity change, negative = inhibition, % at 57.1 µM
TrxR1 inh-2 = rat TrxR1 inhibition, primary screen retest; Potency, µM, actives largely listed as inhibitors; shares compounds with TrxR1 inh-1; recombinant TrxR1, NADPH fluorescence consumption, selenite substrate; 55 compounds, 50% hits
TrxR1 insulin MOA = TrxR1 inhibition in insulin mechanism assay; shares compounds with TrxR1 inh-1; TrxR1 Trx-coupled insulin reduction, NADPH absorbance 340 nm; Potency, µM; 55 compounds, 20% hits; AID 652037;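 active = compounds with a measured potency under 100 micromolar; inconclusive = filed, but no rule given; inactive = potency at or above that, or unmeasurable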
TrxR1 inh-3 = blocks rat TrxR1 reduction of DTNB; shares compounds with TrxR1 inh-1; Potency, µM; 55 compounds, 90% hits; purified TrxR1, DTNB reduction, A412;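 active = a half-inhibiting concentration could be measured and was below 100 µM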
Large screens that a line does not name were inactive (follow-up assays come after a bar, where shown). Shown are actives, neighbours in structure and some others; about 2.7% of the full set was active somewhere. Unless noted, calls come from the whole dose curve; as a rule, active = well fitted curve in the direction sought with a large enough effect; inconclusive = small, poorly fitted or top-dose-only effect, or another doubt; inactive = no such curve, though single readings can be large; an effect the other way counts as inactive or inconclusive.

CN(CC(=O)Nc1cccc(F)c1)C(=O)c1cn(-c2ccccc2)nc1-c1ccccc1	GLP-1R inv ag inconclusive
COc1ccc(CCNC(=O)c2cc3c(=O)n(C)c4cc(Cl)ccc4c3s2)cc1OC	none
O=C(COC(=O)c1ccc(Cl)c([N+](=O)[O-])c1)NC1C2CC3CC(C2)CC1C3 (stereo unspecified)	none (no result: TrxR1 inh-1, TrxR1 substrate, GLP-1R inv ag, GLP1R ag, HEK293 tox, mIDH1 inhibitor) | TRb-SRC2 inh inactive | HepG2 tox inactive | AR SRC2 FP inactive | PPARg-DRIP2 inh inactive | VDR-SRC2 FP sel inactive
O=C(NCCNCCO)c1c(O)c2cccc3c2n(c1=O)CCC3	GLP-1R inv ag inconclusive
COc1ccc(C(=O)N2CCc3cc4c(cc3C2C)OCCCO4)cc1 (stereo unspecified)	GLP-1R inv ag inconclusive
NC(=S)N/N=C1/CCSc2ccc3ccccc3c21	GLP-1R inv ag 2.24µM, HEK293 tox 2µM
O=C(Nc1cccc(Cl)c1Cl)c1cc2nc(-c3ccc4c(c3)OCO4)cc(C(F)(F)F)n2n1	none (no result: GLP1R ag)
COc1ccc(CCNC(=O)/C=C/c2ccco2)cc1	TrxR1 inh-1 35.5µM
Nc1ccc(NC(=O)c2cc(Cl)ccc2O)c(Cl)c1	none (no result: GLP-1R inv ag, GLP1R ag, HEK293 tox, mIDH1 inhibitor)
CCOc1cccc(C(=O)NC(=S)Nc2cccc(C)c2)c1	TrxR1 inh-1 5µM, HEK293 tox inconclusive
COC(=O)C1=C(C)N(CCc2c[nH]c3ccccc23)C(=O)/C1=C\N(C)C	TrxR1 inh-1 10µM | GR inh inactive | TrxR1 inh-2 9.5 | TrxR1 insulin MOA 36µM | TrxR1 inh-3 0.12µM
Cc1ccc(S(=O)(=O)N/N=C\c2ccc([N+](=O)[O-])o2)cc1	TrxR1 inh-1 inconclusive
COC(=O)c1c(NC(=O)c2nc(SCc3cccc(C)c3)ncc2Cl)sc2c1CCCC2	none (no result: GLP1R ag)
COC(=O)c1ccc(NC(=O)c2nc(SCc3ccccc3F)ncc2Cl)cc1	none (no result: GLP-1R inv ag, GLP1R ag, HEK293 tox, mIDH1 inhibitor)
O=S(=O)(Nc1cc(Br)cc2cccnc12)c1cccc2ccccc12	none (no result: GLP-1R inv ag, GLP1R ag, HEK293 tox, mIDH1 inhibitor)
CCOP(=O)(OCC)C(C#N)=C1SCN(c2ccc(Cl)cc2)CS1	TrxR1 inh-1 12.6µM
CCC(C)(c1nnnn1-c1c(C)cccc1C)N(N=O)c1ccccc1Cl (stereo unspecified)	GLP-1R inv ag 7.94µM
CCCCOC(=O)c1ccc(NC(=O)c2ccccc2OC)cc1	GLP-1R inv ag inconclusive
O=C(Nc1ccccc1)c1ccc2nc(-c3ccco3)c(-c3ccco3)nc2c1	TrxR1 inh-1 4µM | GR inh inactive | TrxR1 inh-2 3.8 | TrxR1 insulin MOA inactive | TrxR1 inh-3 1.6µM
O=C(NC(=S)Nc1ccc(N2CCOCC2)cc1)c1cccc(Cl)c1	TrxR1 inh-1 10µM, GLP-1R inv ag inconclusive, HEK293 tox inconclusive | GR inh inactive | TrxR1 inh-2 5.3 | TrxR1 insulin MOA inactive | TrxR1 inh-3 2.6µM
COc1ccc(CNC(=O)c2cnn(-c3ccc(F)cc3)c2-n2cccc2)cc1	none
O=C(COC(=O)c1ccc(F)c([N+](=O)[O-])c1)NC1C2CC3CC(C2)CC1C3 (stereo unspecified)	none (no result: TrxR1 inh-1, TrxR1 substrate, GLP-1R inv ag, GLP1R ag, HEK293 tox, mIDH1 inhibitor) | TRb-SRC2 inh 8.7µM | HepG2 tox inconclusive | AR SRC2 FP inactive | PPARg-DRIP2 inh inactive | VDR-SRC2 FP sel inactive
S=c1[nH]nc(-c2ccncc2)n1/N=C/C=C/c1ccco1	TrxR1 inh-1 inconclusive
Cc1ccc(S(=O)(=O)c2nc(-c3ccccc3Br)oc2N(C)C)cc1	TrxR1 inh-1 6.3µM, GLP-1R inv ag inconclusive, HEK293 tox inconclusive
CC(Oc1ccccc1)C(=O)Nc1nc(-c2ccccn2)cs1 (stereo unspecified)	GLP-1R inv ag inconclusive, HEK293 tox inconclusive
CCN1CCc2nc(N)oc2CC1	TrxR1 inh-1 22µM
O=C(COC(=O)c1cccc([N+](=O)[O-])c1Cl)NC1C2CC3CC(C2)CC1C3 (stereo unspecified)	none (no result: TrxR1 inh-1, TrxR1 substrate, GLP-1R inv ag, GLP1R ag, HEK293 tox, mIDH1 inhibitor) | TRb-SRC2 inh 44.4µM | HepG2 tox inactive | AR SRC2 FP inactive | PPARg-DRIP2 inh inactive | VDR-SRC2 FP sel inactive
CCOC(=O)c1c(NC(=O)c2cc3nc(-c4ccc(OC)cc4)cc(C(F)(F)F)n3n2)sc(C)c1C	none (no result: GLP1R ag)
CC(OC(=O)c1ccc(S(C)(=O)=O)c([N+](=O)[O-])c1)C(=O)NC1C2CC3CC(C2)CC1C3 (stereo unspecified)	none (no result: TrxR1 inh-1, TrxR1 substrate, GLP-1R inv ag, HEK293 tox, mIDH1 inhibitor) | HepG2 tox 8.2µM
CN(C(=O)c1cccc(COc2ccc(Cl)cc2Cl)c1)c1ccccc1	GLP-1R inv ag inconclusive
Cc1cc(S(=O)(=O)c2ccc([N+](=O)[O-])cn2)ccc1Br	TrxR1 inh-1 0.112µM, HEK293 tox inconclusive | GR inh inactive | TrxR1 inh-2 0.119 | TrxR1 insulin MOA 35µM | TrxR1 inh-3 0.011µM
Cc1ccc(C(=O)CSc2nc(C)cc(C)c2C(=O)Nc2cccc(C)c2)cc1	GLP-1R inv ag inconclusive (no result: GLP1R ag)
CCOC(=O)/C=C/C(=O)OCC(=O)Nc1ccc(Cl)cc1Cl	TrxR1 inh-1 inconclusive
O=C(Nc1cccnc1)c1ccc2nc(-c3ccccc3)c(-c3ccccc3)nc2c1	GLP-1R inv ag inconclusive

Screens as filed in PubChem.
